Results taken from PubChem BioAssay (EPA / NIEHS).
Values joined by “and” are separate entries in the source; they are usually repeats but may differ in a detail not shown here. Identical values can stand only once. Where a structure was tested more than once in an assay, its records may differ in their call. Active and inactive are the calls of the source. The calls were made as follows: active = hit-call score of the fitted dose curve at least 0.9, where 1 is the maximum; inactive = score below 0.9.

Legend:
[1] = BSK_CASM3C_SRB: Viability Assessment in the BioMAP Diversity Plus: CASM3C Assay (AID 2283050); conditions: primary human coronary artery smooth muscle cells;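 also: cells exposed to compound for 24 h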
[2] = read-out: Thrombomodulin, THBD (gene 7056); assay: BSK_CASM3C_Thrombomodulin: BioMAP Diversity Plus: CASM3C Assay for Thrombomodulin Biomarker Activity (AID 2283051); conditions: primary human coronary artery smooth muscle cells; actives raise or lower the signal;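 also: thrombomodulin protein level measured by ELISA 24 h after dosing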
[3] = read-out: Tissue Factor, F3 (gene 2152); assay: BSK_CASM3C_TissueFactor: BioMAP Diversity Plus: CASM3C Assay for Tissue Factor Biomarker Activity (AID 2283052); conditions: primary human coronary artery smooth muscle cells; actives raise or lower the signal;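 also: cell surface tissue factor protein level read by ELISA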
[4] = read-out: Interferon-gamma inducible Protein 10 (IP10), CXCL10 (gene 3627); assay: BSK_hDFCGF_IP10: BioMAP Diversity Plus: hDFCGF Assay for Interferon-gamma inducible Protein 10 (IP10) Biomarker Activity (AID 2283053); conditions: primary human foreskin fibroblasts; actives raise or lower the signal
How it was run: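 ELISA read-out of IP-10 (CXCL10) from primary human skin fibroblasts, 24 h after compound addition. Gain or loss of signal versus DMSO baseline, bidirectional curve fitting.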

[5] = read-out: Urokinase-type plasminogen activator receptor (uPAR), PLAUR (gene 5329); assay: BSK_CASM3C_uPAR: BioMAP Diversity Plus: CASM3C Assay for Urokinase-type plasminogen activator receptor (uPAR) Biomarker Activity (AID 2283054); conditions: primary human coronary artery smooth muscle cells; actives raise or lower the signal;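 also: cell-surface uPAR protein level quantified by ELISA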
[6] = read-out: Vascular cell adhesion molecule 1 (VCAM1), VCAM1 (gene 7412); assay: BSK_CASM3C_VCAM1: BioMAP Diversity Plus: CASM3C Assay for Vascular cell adhesion molecule 1 (VCAM1) Biomarker Activity (AID 2283055); conditions: primary human coronary artery smooth muscle cells; actives raise or lower the signal;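 also: VCAM-1 protein level quantified by ELISA on the cells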
[7] = read-out: Collagen III, COL3A1 (gene 1281); assay: BSK_hDFCGF_CollagenIII: BioMAP Diversity Plus: hDFCGF Assay for Collagen III Biomarker Activity (AID 2283056); conditions: primary human foreskin fibroblasts; actives raise or lower the signal
How it was run: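 Human foreskin fibroblast primary cultures sampled 24 h after dosing; Collagen III quantified by ELISA. Signal fitted bidirectionally against DMSO baseline.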

[8] = read-out: Epidermal growth factor receptor (EGFR), EGFR (gene 1956); assay: BSK_hDFCGF_EGFR: BioMAP Diversity Plus: hDFCGF Assay for Epidermal growth factor receptor (EGFR) Biomarker Activity (AID 2283057); conditions: primary human foreskin fibroblasts; actives raise or lower the signal
How it was run: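 ELISA readout of EGFR on human dermal fibroblasts (primary foreskin cells), 24 h post-dosing; bidirectional curve fit vs DMSO baseline, gain or loss of signal scored.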

[9] = read-out: Interleukin-8 (IL8), CXCL8 (gene 3576); assay: BSK_hDFCGF_IL8: BioMAP Diversity Plus: hDFCGF Assay for Interleukin-8 (IL8) Biomarker Activity (AID 2283058); conditions: primary human foreskin fibroblasts; actives raise or lower the signal
How it was run: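 Primary human foreskin fibroblasts (hDFCGF system) dosed with chemical; IL-8 measured by ELISA 24 hours later. Bidirectional curve fitting relative to DMSO baseline; cytotoxicity tracked in parallel cultures by SRB total protein staining.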

[10] = BSK_hDFCGF_Proliferation: Cell Proliferation Assessment in the BioMAP Diversity Plus: hDFCGF Assay (AID 2283059); conditions: primary human foreskin fibroblasts;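 also: curves fitted for both rise and fall of signal versus DMSO baseline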
How it was run: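 Primary human foreskin fibroblasts, sub-confluent; […]; 10% TCA fix, 0.1% SRB stain, A560 total protein. Gain/loss fitted bidirectionally vs DMSO control.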

Measured: AC50

FC(F)(F)C(F)(F)C(F)(F)CC1CO1 (stereo unspecified)
active: [4] 12.9 µM
inactive: [1] | [2] | [3] | [4] | [5] | [6] | [7] | [8] | [9]

C[Si](Cl)(Cl)CCC(F)(F)C(F)(F)C(F)(F)C(F)(F)C(F)(F)C(F)(F)F
active: [4] 2.48 µM | [7] 0.332 µM
inactive: [1] | [2] | [3] | [4] | [5] | [6] | [7] | [8] | [9]

O=C(O)C(F)(F)C(F)(F)C(F)(F)C(=O)O
inactive: [1] | [2] | [3] | [4] | [5] | [6] | [7] | [8] | [9]

O=C(O)C(F)(F)C(F)(F)C(F)(F)C(F)(F)C(F)(F)C(F)(F)C(F)F
inactive: [1] | [2] | [3] | [4] | [5] | [6] | [7] | [8] | [9] | [10]
active: [4] 8.52 µM | [7] 30 µM | [8] 30 µM and 1.81 µM

OCC(F)(F)C(F)(F)C(F)(F)C(F)(F)C(F)(F)C(F)(F)CO
inactive: [1] | [2] | [3] | [4] | [5] | [6] | [7] | [8] | [9]

NCC(F)(F)C(F)(F)C(F)(F)C(F)(F)C(F)(F)C(F)(F)C(F)(F)C(F)(F)F
inactive: [1] | [2] | [3] | [4] | [5] | [6] | [7] | [8] | [9]

O=C1C=CC(=O)N1c1ccc(Cc2ccc(N3C(=O)C=CC3=O)cc2)cc1
inactive: [2] | [8] | [9]
active: [1] 4.31 µM | [3] 3.35 µM | [4] 2.58 µM | [5] 5.3 µM | [6] 2.94 µM | [7] 4.09 µM

O=C(c1ccccc1)c1ccc(O)cc1O
inactive: [1] | [2] | [4] | [5] | [6] | [7] | [8] | [9]
active: [3] 13.6 µM

O=C(O)CCC(F)(F)C(F)(F)C(F)(F)C(F)(F)C(F)(F)C(F)(F)C(F)(F)F
inactive: [1] | [2] | [3] | [4] | [5] | [6] | [7] | [8] | [9]

C=CC(=O)OCC(F)(F)C(F)(F)C(F)(F)COC(=O)C=C
active: [1] 44.9 µM and 28.3 µM | [2] 7.48 µM and 7.64 µM | [3] 7.91 µM | [4] 1.26 µM and 1.32 µM | [5] 48.3 µM and 47.6 µM | [6] 30 µM and 25.8 µM | [7] 5.04 µM and 1.49 µM | [9] 3.92 µM and 4.38 µM | [10] 111 nM and 1.28 µM
inactive: [3] | [8]

O=C(Cl)C(F)(F)C(F)(F)C(F)(F)C(F)(F)C(F)(F)C(F)(F)C(F)(F)F
inactive: [1] | [2] | [3] | [4] | [5] | [6] | [7] | [8] | [9]

CCN(CC)c1ccc2c(c1)Oc1cc(N(CC)CC)ccc1C21OC(=O)c2ccccc21
active: [6] 1.98 µM | [7] 10 µM
inactive: [1] | [2] | [3] | [4] | [5] | [8] | [9]

O=S(=O)(OCC(F)(F)F)C(F)(F)C(F)(F)C(F)(F)C(F)(F)F
active: [3] 30 µM | [4] 15.9 µM and 16.4 µM | [6] 13.2 µM
inactive: [1] | [2] | [3] | [5] | [6] | [7] | [8] | [9]

O=S(=O)(Cl)C(F)(F)C(F)(F)C(F)(F)C(F)(F)C(F)(F)C(F)(F)C(F)(F)C(F)(F)F
inactive: [1] | [2] | [3] | [4] | [5] | [6] | [7] | [8] | [9]

Cc1ccc(O)c(-n2nc3ccccc3n2)c1
inactive: [1] | [2] | [3] | [4] | [5] | [6] | [7] | [8] | [9]

CNS(=O)(=O)C(F)(F)C(F)(F)C(F)(F)C(F)(F)C(F)(F)C(F)(F)C(F)(F)C(F)(F)F
inactive: [1] | [2] | [3] | [4] | [5] | [7] | [8] | [9]
active: [4] 1.99 µM | [6] 8.2 µM and 1.69 µM

C=CC(=O)OCCC(F)(F)C(F)(F)C(F)(F)C(F)(F)F
inactive: [1] | [2] | [3] | [5] | [7] | [8] | [9]
active: [4] 30 µM and 21.3 µM | [6] 30 µM | [7] 21.9 µM

OCC(F)(F)C(F)(F)C(F)(F)CO
inactive: [1] | [2] | [3] | [4] | [5] | [6] | [7] | [8] | [9]

CCN(CC)c1ccc(C=O)cc1
inactive: [1] | [2] | [4] | [5] | [6] | [7] | [8] | [9]
active: [3] 5.46 µM

Cc1ccc(S(=O)(=O)C(I)I)cc1
active: [1] 3.42 µM | [3] 1.97 µM | [4] 2.71 µM | [5] 2.92 µM | [6] 2.46 µM | [7] 6.27 µM | [8] 3.79 µM | [9] 3.51 µM
inactive: [2]

NC(=O)C(F)(F)C(F)(F)C(F)(F)C(F)(F)C(F)(F)C(F)(F)C(F)(F)F
inactive: [1] | [2] | [3] | [4] | [5] | [6] | [7] | [8] | [9]

OCC(F)(F)C(F)(F)C(F)(F)C(F)(F)C(F)(F)C(F)(F)C(F)(F)C(F)(F)CO
active: [1] 43.2 µM | [4] 44.9 µM and 44.5 µM | [6] 40.9 µM | [7] 30 µM and 42.7 µM | [8] 47.8 µM and 48.7 µM | [9] 48 µM
inactive: [1] | [2] | [3] | [5] | [6] | [9]

C=CC(=O)OCC(F)(F)C(F)(F)C(F)(F)C(F)(F)C(F)(F)C(F)(F)C(F)(F)C(F)F
active: [4] 28.8 µM | [6] 11 µM
inactive: [1] | [2] | [3] | [4] | [5] | [6] | [7] | [8] | [9]

NC(O)(C(F)(F)F)C(F)(F)F
inactive: [1] | [2] | [3] | [4] | [5] | [6] | [7] | [8] | [9]

CCN(CCO)S(=O)(=O)C(F)(F)C(F)(F)C(F)(F)C(F)(F)C(F)(F)C(F)(F)C(F)(F)C(F)(F)F
inactive: [3] | [7] | [8] | [9]
active: [1] 19.2 µM and 9.12 µM | [2] 13.4 µM and 10.3 µM | [4] 35.9 µM and 30 µM | [5] 11.1 µM and 30 µM | [6] 7.11 µM and 8.86 µM | [7] 8.31 µM | [9] 49.9 µM

O=C(Cl)C(F)(F)C(F)(F)C(F)(F)C(F)(F)C(F)(F)C(F)(F)F
active: [8] 2.04 µM
inactive: [1] | [2] | [3] | [4] | [5] | [6] | [7] | [8] | [9] | [10]

CCOC(=O)CC(=O)C(F)(F)C(F)(F)F
inactive: [1] | [2] | [3] | [4] | [5] | [6] | [7] | [8] | [9]

CCOC(C=C(C)CCC=C(C)C)OCC
active: [1] 32.1 µM | [3] 28.6 µM | [4] 29.8 µM | [5] 31.4 µM | [6] 25.7 µM | [7] 29 µM
inactive: [2] | [8] | [9]

OCCCC(F)(F)C(F)(F)C(F)(F)C(F)(F)C(F)(F)C(F)(F)C(F)(F)C(F)(F)F
active: [1] 32 µM and 48.6 µM | [2] 7.67 µM | [3] 25.4 µM | [4] 9.54 µM and 7.81 µM | [5] 46.1 µM and 51.2 µM | [6] 37.4 µM and 30 µM | [7] 10.7 µM and 9.75 µM | [8] 3.16 µM and 3.2 µM | [9] 15.9 µM and 12 µM | [10] 3.28 µM and 4.77 µM
inactive: [2] | [3]

C=C(C)C(=O)OCC(F)(F)C(F)(F)C(F)(F)C(F)F
inactive: [1] | [2] | [3] | [4] | [5] | [6] | [7] | [8] | [9]

Cc1cc(O)c(C(C)(C)C)cc1C(C)(C)C
inactive: [8] | [9]
active: [1] 4.99 µM | [2] 12 µM | [3] 3.61 µM | [4] 6.51 µM | [5] 8.38 µM | [6] 4.81 µM | [7] 1.92 µM

FC(F)(F)C(F)(F)C(F)(F)C(F)(F)C(F)(F)C(F)(F)C(F)(F)CCI
inactive: [1] | [2] | [3] | [4] | [5] | [6] | [7] | [8] | [9]
active: [4] 2.45 µM | [7] 2.26 µM

O=S(=O)(O)CCC(F)(F)C(F)(F)C(F)(F)C(F)(F)F
inactive: [1] | [2] | [3] | [4] | [5] | [6] | [7] | [8] | [9] | [10]
active: [7] 2.04 µM
